Results on eight compounds are retold here after PubChem BioAssay (NCI).

Some test systems named below: HCT-15 colon; HT29 colon; SNB-75 CNS; SNB-19 CNS; U251 CNS; SK-MEL-5 melanoma; UACC-62 melanoma; SK-MEL-28 melanoma; SK-MEL-2 melanoma; EKVX NSCLC; SN12C renal; UO-31 renal; TK-10 renal; ACHN renal; CAKI-1 renal; A498 renal; CCRF-CEM leukemia; MOLT-4 leukemia; LOX IMVI melanoma.
Holding throughout (assay): NCI-60 one-dose screen, 48 h (100 = growth as untreated, 0 = no growth, -100 = all killed)
Common to all, as to conditions: 10 µM unless noted

Each structure is given as a SMILES string. About 83,000 compounds went through this panel and 20% of them were active in at least one assay; those are over-represented in the sample as a whole.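 Method: cells in 96-well plates; compound added at one concentration; 48 h incubation; percent growth measured; values under 10 scored active.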 A number with no mark means an inactive call. Activity calls are given as the source filed them.

Turning to `CN(C)Cc1c(-c2ccccc2)[nH]c2ccccc12`, the growth was 93.6% in the experiment on HCT-15 colon; 89.1% with HT29 colon; 93.6% with SNB-75 CNS; 99% in the experiment with SNB-19 CNS; 106% in the experiment on U251 CNS; 101% in the experiment with SK-MEL-5 melanoma. Further, the growth with UACC-62 melanoma is 102%; with SK-MEL-28 melanoma, 97.2%; with SK-MEL-2 melanoma it was 108%; in the experiment on EKVX NSCLC it was 92.3%; with SN12C renal, 99.4%; with UO-31 renal it was 100%. The growth with TK-10 renal was 102%; in the experiment with ACHN renal, 106%; in the experiment on CAKI-1 renal, 101%; in the experiment with A498 renal, 75.7%; in the experiment with CCRF-CEM leukemia, 86.5%; in the experiment on MOLT-4 leukemia, 99.4%.

`COc1ccc(C(=O)c2cc3c(N)c(C(=O)Nc4cccc5ccccc45)sc3nc2C)cc1`: the growth in the experiment with HCT-15 colon is 18.9%; with HT29 colon, -68.5% (active); in the experiment with SNB-75 CNS, -11.3% (active); in the experiment on SNB-19 CNS, 30.4%; in the experiment on U251 CNS, 10.5%; in the experiment on SK-MEL-5 melanoma it was -12.3% (active). The growth in the experiment with UACC-62 melanoma was 31.8%; in the experiment on LOX IMVI melanoma, 23.7%; in the experiment with SK-MEL-28 melanoma, 59.3%; with SK-MEL-2 melanoma it was 37.4%; in the experiment with EKVX NSCLC it was 36%; in the experiment with SN12C renal, 22.5%. Also, the growth is 36.3% with UO-31 renal; 60.5% in the experiment with TK-10 renal; 30.5% in the experiment with ACHN renal; 20.9% in the experiment with CAKI-1 renal; -7.9% (active) with A498 renal; 8.02% (active) in the experiment on CCRF-CEM leukemia. The growth with MOLT-4 leukemia was 13.8%.

On to `CC(=O)Nc1ccc(C(=O)Nc2cc(-c3ccccc3)ccc2N)cc1`, for which the growth was 85.7% in the experiment with HCT-15 colon; 50.7% with HT29 colon; 60.4% in the experiment on SNB-75 CNS; 91.7% with SNB-19 CNS; 78.1% with U251 CNS; 68.3% in the experiment on SK-MEL-5 melanoma. In addition, the growth in the experiment with UACC-62 melanoma is 39.5%; with LOX IMVI melanoma it was 71.3%; in the experiment with SK-MEL-28 melanoma, 56.6%; in the experiment on SK-MEL-2 melanoma, 73.8%; in the experiment with EKVX NSCLC, 71.4%; with SN12C renal it was 84.2%. Moreover, the growth was 48.7% in the experiment with UO-31 renal; 59.5% in the experiment on TK-10 renal; 54.8% in the experiment on ACHN renal; 47.5% with CAKI-1 renal; 83.9% in the experiment with A498 renal; 80.1% with CCRF-CEM leukemia. Also, the growth in the experiment with MOLT-4 leukemia is 64.8%.

Take `COc1ccc(C2CC(n3nnnc3-c3ccccc3)=NN2)cc1` (stereo not given): the growth was 52.4% in the experiment on HCT-15 colon; 84.5% in the experiment on HT29 colon; 76.9% in the experiment on SNB-75 CNS; 88.1% in the experiment on SNB-19 CNS; 83.9% in the experiment with U251 CNS; 70.7% with SK-MEL-5 melanoma. Also, the growth in the experiment with UACC-62 melanoma is 13.4%; in the experiment with LOX IMVI melanoma it was 22%; in the experiment on SK-MEL-28 melanoma it was 94.6%; in the experiment with SK-MEL-2 melanoma, 69.3%; in the experiment on EKVX NSCLC it was 66.2%; in the experiment with SN12C renal, 78.1%. In addition, the growth in the experiment with UO-31 renal was 35.3%; in the experiment with TK-10 renal it was 82.6%; in the experiment with ACHN renal, 42.1%; with CAKI-1 renal, 8.64% (active); with CCRF-CEM leukemia, 39.6%; with MOLT-4 leukemia, 50.3%.

Take `COc1ccccc1/C=N/NC1=NC2C(N1)N(C)C(=O)N2C` (stereo not given): the growth in the experiment on HCT-15 colon was 104%; with HT29 colon, 111%; in the experiment with SNB-75 CNS, 83.4%; in the experiment with SNB-19 CNS it was 104%; in the experiment with U251 CNS it was 99.2%; in the experiment with SK-MEL-5 melanoma, 100%. Also, the growth in the experiment on UACC-62 melanoma was 100%; in the experiment with LOX IMVI melanoma, 99.5%; in the experiment on SK-MEL-28 melanoma, 103%; in the experiment on SK-MEL-2 melanoma, 104%; in the experiment with EKVX NSCLC, 99.8%; in the experiment with SN12C renal, 100%. Further, the growth in the experiment with UO-31 renal is 86.2%; in the experiment with TK-10 renal it was 125%; in the experiment with ACHN renal it was 102%; with CAKI-1 renal, 91.7%; with A498 renal it was 97.4%; in the experiment on MOLT-4 leukemia, 102%.

Turning to `CCn1ccnc1C(=O)/C=C/c1ccc(CC(=O)Nc2ccc(F)cc2)cc1`, the growth was 13.2% in the experiment with HCT-15 colon; -27.6% (active) with HT29 colon; 6.23% (active) in the experiment with SNB-75 CNS; 14.9% in the experiment on SNB-19 CNS; 10.5% with U251 CNS; 29.3% in the experiment with SK-MEL-5 melanoma. Also, the growth was 55.6% with UACC-62 melanoma; 13.9% in the experiment on LOX IMVI melanoma; 79.8% in the experiment with SK-MEL-28 melanoma; 97.8% with SK-MEL-2 melanoma; 55.2% in the experiment with EKVX NSCLC; 26.2% in the experiment with SN12C renal. The growth in the experiment with UO-31 renal is 39.8%; in the experiment on TK-10 renal, 66.3%; in the experiment with ACHN renal it was 63.6%; in the experiment with CAKI-1 renal it was 34.1%; in the experiment on CCRF-CEM leukemia it was 7.58% (active); with MOLT-4 leukemia, 24.2%.

For the compound `CCCCc1ccc(Nc2nnc(SCC(=O)NC(=O)NCC)s2)cc1`, the growth with HCT-15 colon was 99.9%; with HT29 colon, 103%; in the experiment with SNB-75 CNS, 83%; in the experiment with SNB-19 CNS, 119%; in the experiment on U251 CNS it was 96%; in the experiment on SK-MEL-5 melanoma, 103%. Further, the growth in the experiment with UACC-62 melanoma was 78.2%; in the experiment on LOX IMVI melanoma, 94.1%; with SK-MEL-28 melanoma it was 105%; in the experiment on SK-MEL-2 melanoma, 90.8%; in the experiment on SN12C renal, 97%; in the experiment on UO-31 renal, 84.4%. In addition, the growth in the experiment on TK-10 renal was 107%; in the experiment with CAKI-1 renal, 115%; in the experiment on A498 renal, 96.6%; in the experiment with CCRF-CEM leukemia it was 78.8%; with MOLT-4 leukemia, 100%.

As for `COc1cc(NCCCN(CC(C)C)CC(C)C)c2ncccc2c1`, the growth in the experiment with HCT-15 colon was 72.9%; in the experiment with HT29 colon, 82.7%; with SNB-75 CNS it was 95.4%; with SNB-19 CNS, 99.9%; in the experiment on U251 CNS, 96.1%; with SK-MEL-5 melanoma, 97%. The growth is 89% in the experiment with UACC-62 melanoma; 97% in the experiment on SK-MEL-28 melanoma; 91.8% in the experiment on SK-MEL-2 melanoma; 84.5% in the experiment on EKVX NSCLC; 88.2% with SN12C renal; 81.4% with UO-31 renal. Also, the growth was 102% in the experiment with TK-10 renal; 80.7% in the experiment on ACHN renal; 92.4% in the experiment on CAKI-1 renal; 79.2% with A498 renal; 87.5% in the experiment on CCRF-CEM leukemia; 103% with MOLT-4 leukemia.
